Laboratory results taken from PubChem BioAssay (Tox21).
Results filed as inconclusive are left out. Active and inactive are the calls of the source. Unless noted, calls follow the shape of the dose curve; as a rule, active = well fitted curve in the direction sought with a large enough effect in the repeat runs; inconclusive = weak or mixed curves; inactive = no such curve, though single readings can be large; an effect the other way counts as inactive or inconclusive.

Key:
[1] = qHTS assay to identify small molecule agonists of the hypoxia (HIF-1) signaling pathway - cell viability counter screen (AID 1224844; calls by dose curve; also: nearly all actives have a fitted effect of over 50% in size)
How it was run: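 Cells (HRE-bla ME-180, 2,000 per well) sat 5 hrs at 37C, got compound for 17 hrs, were read for CCF4-AM FRET, and were finally lysed with CellTiter-Glo for a 30 min room-temperature luminescence read.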

[2] = qHTS assay to identify small molecule agonists of H2AX (AID 1224845; active = well fitted activation curve with a large enough effect in the signal ratio in the repeat runs, not every such curve was filed as active; the % refers to the signal ratio)
How it was run: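 Wild-type CHO-K1 cells plated overnight, then exposed 3 hr at 37C to compounds at 15 concentrations (0.76% DMSO). Lysed, then HTRF anti-pH2AX(S139)-cryptate/anti-H2AX-d2 detection after 24 hr at room temperature; emissions 665 and 620 nm.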

[3] = qHTS assay to identify small molecule agonists of H2AX - cell viability counter screen (AID 1224847; calls by dose curve; also: top concentration of the series differs between compounds; nearly all actives have a fitted effect of over 30% in size)
How it was run: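 Cytotoxicity counter screen in wild-type CHO-K1 cells: a 3 hr compound treatment at 37C across 15 concentrations, followed by CellTiter-Glo luminescence to gauge viable cells.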

[4] = A CellTox Green Cytotoxicity Assay to monitor cytotoxicity in HEK293 cells - 0 hour (AID 1224869); also: nearly all actives have a fitted effect of over 50% in size
How it was run: (§1)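 Fluorescence intensity, read at 0, 8, 16, 24, 32 and 40 h of compound treatment, reflected dye binding to DNA of dead HEK293 cells; compounds (23 nL, DMSO) were added 5 h after plating cells with reagent.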

[5] = qHTS RealTime-Glo MT Cell Viability Assay in HepG2 cells - 40 hour (AID 1224870); also: nearly all actives have a fitted effect of over 50% in size
How it was run: (§2)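 HepG2 cells mixed with RealTime-Glo MT reagents (NanoLuc plus cell-permeant prosubstrate) were seeded at 600 cells/well, incubated 5 h at 37 C/5% CO2, then pinned with compounds in DMSO; nonlytic luminescence tracked viability during 40 h treatment.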

[6] = qHTS RealTime-Glo MT Cell Viability Assay in HepG2 cells - 8 hour (AID 1224873); also: nearly all actives have a fitted effect of over 55% in size
How it was run: as §2

[7] = A CellTox Green Cytotoxicity Assay to monitor cytotoxicity in HEK293 cells - 24 hour (AID 1224875); also: nearly all actives have a fitted effect of over 45% in size
How it was run: as §1

[8] = qHTS RealTime-Glo MT Cell Viability Assay in HepG2 cells - 32 hour (AID 1224877); also: nearly all actives have a fitted effect of over 55% in size
How it was run: (§3)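 Cell number in HepG2 cultures estimated from NanoLuc luminescence generated by metabolic reduction of a prosubstrate by living cells. The homogeneous, nonlytic format allowed repeated reads at 0, 8, 16, 24, 32 and 40 h of compound exposure.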

[9] = A CellTox Green Cytotoxicity Assay to monitor cytotoxicity in HepG2 cells - 24 hour (AID 1224878); also: nearly all actives have a fitted effect of over 45% in size
How it was run: (§4)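 Using 1536-well format, dye-containing HepG2 suspension was seeded, allowed 5 h at 37 C/5% CO2, dosed by pintool with compounds, positive and negative controls, and imaged for fluorescence across 40 h.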

[10] = A CellTox Green Cytotoxicity Assay to monitor cytotoxicity in HepG2 cells - 40 hour (AID 1224879); also: nearly all actives have a fitted effect of over 40% in size
How it was run: as §4

[11] = qHTS RealTime-Glo MT Cell Viability Assay in HEK293 cells - 0 hour (AID 1224880); also: top concentration of the series differs between compounds; nearly all actives have a fitted effect of over 45% in size
How it was run: (§5)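 Viable HEK293 cells reduce a cell-permeant prosubstrate; the product diffuses out and is consumed by NanoLuc in the medium to give light. Compounds went in after a 5 h incubation and plates were read over the treatment course.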

[12] = qHTS RealTime-Glo MT Cell Viability Assay in HEK293 cells - 32 hour (AID 1224868); also: top concentration of the series differs between compounds; nearly all actives have a fitted effect of over 50% in size
How it was run: (§6)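 Homogeneous bioluminescent viability format in HEK293 cells (600 cells/well). Following 5 h at 37 C/5% CO2, 23 nL compound was pintooled; the signal was measured repeatedly during 40 h incubation.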

[13] = qHTS RealTime-Glo MT Cell Viability Assay in HEK293 cells - 16 hour (AID 1224872)
How it was run: as §6

[14] = qHTS RealTime-Glo MT Cell Viability Assay in HEK293 cells - 40 hour (AID 1224874); conditions: RealTime-Glo luminescence; max response: stronger effect = lower value; also: nearly all actives have a fitted effect of over 50% in size
How it was run: as §5

[15] = A CellTox Green Cytotoxicity Assay to monitor cytotoxicity in HepG2 cells - 16 hour (AID 1224876); also: nearly all actives have a fitted effect of over 45% in size
How it was run: as §4

[16] = qHTS RealTime-Glo MT Cell Viability Assay in HepG2 cells - 24 hour (AID 1224867); also: nearly all actives have a fitted effect of over 50% in size
How it was run: as §3

[17] = A CellTox Green Cytotoxicity Assay to monitor cytotoxicity in HEK293 cells - 40 hour (AID 1224871); also: nearly all actives have a fitted effect of over 45% in size
How it was run: as §1

[18] = qHTS assay to identify small molecule agonists of the hypoxia (HIF-1) signaling pathway (AID 1224846; active = well fitted activation curve with a large enough effect in the signal ratio in the repeat runs, not every such curve was filed as active; the % refers to the signal ratio)
How it was run: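 A low-serum medium (0.5% dialyzed FBS) holding 2,000 HRE-bla ME-180 cells per well is preincubated for 5 hrs, dosed with compounds by pintool, and kept a further 17 hrs at 37C, 5% CO2 before CCF4-AM FRET detection of beta-lactamase.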

[19] = qHTS assay to identify small molecule antagonists of the estrogen related receptor (ERR) signaling pathway from Tox21 library (AID 1224848); also: nearly all actives have a fitted effect of over 50% in size
How it was run: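 Cells: ERR line, 2,000/well; 6 h preincubation 37 C/5% CO2. Cpd in DMSO via pin tool; 18 h, 37 C. ONE-Glo, 30 min RT, luminescence.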

[20] = qHTS assay to identify small molecule agonists of the estrogen related receptor (ERR) signaling pathway from Tox21 library (AID 1224849; calls by dose curve; also: nearly all actives have a fitted effect of over 15% in size); conditions: ERR reporter cell line, ONE-Glo luciferase, 18 h; at 92.4 µM (top of the series) unless noted
How it was run: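 Screening used an NTP-provided ERR luciferase cell line. Compounds in DMSO were added 6 h after seeding and left 18 h at 37 C before a 30 min ONE-Glo step and luminescence reading.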
% is scaled to controls: 0 for no effect and ±100 for the full control effect.

CC(C)C(O)(c1ccc(OC(F)(F)F)cc1)c1cncnc1 (centres undefined)
inactive: Potency [1] | Potency [2] | Potency [3] | Potency [4] | Potency [5] | Potency [6] | Potency [7] | Potency [8] | Potency [9] | Potency [10] | Potency [11]

C1COC1
inactive: Potency [1] | Potency [2] | Potency [3] | Potency [12] | Potency [4] | Potency [5] | Potency [13] | Potency [6] | max response [14] 6.53% | Potency [7] | Potency [15] | Potency [8] | Potency [9] | Potency [10] | Potency [11]

CCOC(=O)OC(C)OC(=O)[C@@H]1N2C(=O)[C@@H](NC(=O)[C@H](N)c3ccccc3)[C@H]2SC1(C)C (some centres undefined)
inactive: Potency [1] | Potency [2] | Potency [3] | Potency [16] | Potency [12] | Potency [4] | Potency [5] | Potency [17] | Potency [13] | Potency [6] | max response [14] -0.757% | Potency [7] | Potency [15] | Potency [8] | Potency [9] | Potency [10] | Potency [11]

CCn1cc(C(=O)O)c(=O)c2cc(F)c(N3CCNCC3)cc21
inactive: Potency [1] | Potency [2] | Potency [3] | Potency [12] | Potency [4] | Potency [17] | Potency [13] | Potency [6] | max response [14] 11.4% | Potency [7] | Potency [15] | Potency [8] | Potency [9] | Potency [10] | Potency [11]

CC(=O)c1cc2ccccc2s1
inactive: Potency [1] | outcome [18] | Potency [3] | Potency [16] | Potency [12] | Potency [4] | Potency [5] | Potency [17] | Potency [13] | Potency [6] | max response [14] 2.63% | Potency [7] | Potency [15] | Potency [8] | Potency [9] | Potency [10] | Potency [11]

CNC(=O)c1cnn(-c2nc(N)c3ncn([C@@H]4O[C@H](CO)[C@@H](O)[C@H]4O)c3n2)c1
inactive: Potency [1] | outcome [18] | Potency [3] | Potency [16] | Potency [12] | Potency [4] | Potency [5] | Potency [17] | Potency [13] | Potency [6] | max response [14] 4.42% | Potency [7] | Potency [8] | Potency [9] | Potency [10] | Potency [11]

CCCCCCNC(=O)n1cc(F)c(=O)[nH]c1=O
inactive: Potency [1] | outcome [18] | Potency [3] | Potency [19] | activity change, positive = activation [20] -8.15% [at 42.5 µM] | Potency [12] | Potency [4] | Potency [5] | Potency [17] | Potency [13] | Potency [6] | max response [14] -6.08% | Potency [7] | Potency [15] | Potency [8] | Potency [9] | Potency [10] | Potency [11]
